8 compounds from PubChem BioAssay can be followed below.

Assay [1] relates to Wnt5a (protein binding on small-molecule microarray). The assay can be described thus: Wnt5a binders on small-molecule microarray, primary screen, biophysical, 635/667 nm fluorescence (AID 1142).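 Also: fluorescence read at 667 nm with signal to noise per printed feature.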 Particulars: 635 nm fluorescence, higher = more signal.
A short description of assay [2]: cell viability in Huh7 cells, primary screen, cytotoxicity control for HCV replication inhibitor project, CellTiter-Glo luminescence, basal, 48 h (AID 1143).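 Also: Huh7 hepatoma cells carrying a hepatitis C replication reporter with no stimulus; test concentration not given here.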 To be noted: Huh7 HCV replicon, higher = more signal, called active from +8 up or from −8 down.
A short description of assay [3]: P. aeruginosa biofilm formation inhibitors, primary screen, PAO1 strain, BacTiter-Glo luminescence, LB-PBS (AID 1144). Particulars: 12 h, higher = more signal.
The nature of assay [4]: CREB reporter modulators without forskolin, primary screen, cell-based, PC12, CRE-LacZ reporter, unstimulated (AID 1145). To be noted: no forskolin, luminescence, 4.5 h, higher = more signal, called active from +8 up or from −8 down.
Assay [5] can be described thus: CREB reporter modulators under forskolin, primary screen, cell-based, PC12, CRE-LacZ reporter, forskolin-stimulated (AID 1146).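 Also: PC12 cells with 6xCRE LacZ reporter stimulated by forskolin 10 µM; beta-galactosidase reporter signal reflecting CREB driven transcription.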 Particulars: luminescence, 4.5 h, higher = more signal, called active from +8 up or from −8 down.
Assay [6] deals with Streptavidin (Streptomyces avidinii) (UniProt P22629). The assay can be described thus: streptavidin binders on small-molecule microarray, primary screen, artefact control for SMM compound annotation, biophysical, 635/667 nm fluorescence (AID 1147).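 Also: signal reflects streptavidin binding to arrayed compounds as a control protein.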 To be noted: streptavidin binding, higher = more signal.
Assay [7] is described as follows: small-molecule binders of probe aInhba, primary screen, biochemical, small-molecule microarray, 635/667 nm fluorescence (AID 1148).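 Also: score merges 667nm spot fluorescence with signal-to-noise for antibody binding to printed compounds.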 Particulars: higher = more signal.
The target in assay [8] is Torsin-1A (Homo sapiens) (UniProt O14656). The experiment in a line: torsin A binders from cell lysate, primary screen, small-molecule microarray, wild-type, 635/667 nm (AID 1149). Particulars: COS7 hTOR1A-WT lysate, 635 nm fluorescence, higher = more signal.
For assay [9] the target is unchanged. The assay can be described thus: small-molecule binders of mutant TOR1A in lysate, primary screen, cell lysate, small-molecule microarray, COS7 lysate, 635/667 nm fluorescence (AID 1150).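 Also: score pools 667 nm emission and signal to noise measuring lysate protein binding.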 Particulars: COS7 hTOR1A mutant lysate, 635 nm fluorescence, higher = more signal.
Assay [10] deals with Sonic hedgehog protein (Shh). The experiment in a line: small-molecule binders of Shh protein, primary screen, biochemical, small-molecule microarray, 635/667 nm fluorescence (AID 1151).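 Also: Shh protein binding to compounds spotted on small-molecule microarray slides; score combines spot fluorescence intensity with signal-to-noise across triplicate slides.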 To be noted: small-molecule microarray binding, 635 nm fluorescence; higher = more signal.
Assay [11] in a line: E. coli DRC41 culture turbidity changes, primary screen, E. coli filamentation inducer project, strain DRC41, OD650, 48 h (AID 1152).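 Also: E. coli MC1000 strain DRC41 lacking acrAB efflux pump and sulA.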 Particulars: E. coli DRC41 (acrAB sulA), higher = more signal, called active from +8 up or from −8 down.
Assay [12] is described as follows: small-molecule binders of probe aLefty1, primary screen, biochemical, small-molecule microarray, 635/667 nm fluorescence (AID 1153).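 Also: score merges spot fluorescence with signal-to-noise ratio from the scanned slide images.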 To be noted: higher = more signal.
Assay [13] is described as follows: PSAC antagonists in infected red cells, primary screen, cell-based, P. falciparum Indochina, OD700, 1 h (AID 1154). To be noted: P. falciparum Indochina infected RBC osmotic lysis, higher = more signal, called active from +8 up or from −8 down.
Assay [14] in a line: PSAC antagonists in infected red cells, primary screen, cell-based, P. falciparum Indochina, OD700, 2 h (AID 1155).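 Also: lysis reports solute entry through the parasite surface anion channel PSAC; channel blockers reduce lysis of infected cells.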 Particulars: P. falciparum Indochina infected erythrocytes, osmotic lysis OD700; higher = more signal, called active from +8 up or from −8 down.
The nature of assay [15]: osmotic lysis modulators in infected erythrocytes, primary screen, PSAC antagonist project, cell-based, P. falciparum Indochina, OD700, 3 h (AID 1156). To be noted: higher = more signal, called active from +8 up or from −8 down.
Assay [16] is described as follows: PSAC antagonists in infected red cells, primary screen, cell-based, P. falciparum Indochina, OD700, 18 h (AID 1157). Particulars: P. falciparum Indochina infected erythrocytes, osmotic lysis OD700, 18 h; higher = more signal, called active from +8 up or from −8 down.
Assay [17] can be described thus: modulators of S6 phosphorylation in cells, primary screen, cell-based, A549, cytoblot, luminescence, serum-stimulated (AID 1158).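 Also: serum-stimulated A549 lung adenocarcinoma cells; signal is phosphorylated S6 detected by cytoblot immunostaining with HRP secondary.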 To be noted: A549 phospho-S6 cytoblot, 5 h, higher = more signal.
The target in assay [18] is NADPH oxidase 2 (Homo sapiens) (UniProt P04839). The assay can be described thus: NOX2-dependent H2O2 signal modulators, primary screen, NOX inhibitor project, cell-based, HEK293-NOX2, PMA-stimulated, Amplex Red fluorescence (AID 1159). Also: test concentration not given here. To be noted: 45 min, higher = more signal, called active from +8 up or from −8 down.
For assay [19], the target named is NADPH oxidase 4 (Homo sapiens) (UniProt Q9NPH5). The experiment in a line: NOX4-dependent H2O2 signal modulators, primary screen, NOX inhibitor project, cell-based, HEK293-NOX4, tetracycline-induced, Amplex Red fluorescence (AID 1160). Particulars: 45 min, higher = more signal, called active from +8 up or from −8 down.
Assay [20] addresses NADPH oxidase 5 (Homo sapiens) (UniProt Q96PH1). The experiment in a line: NOX5-dependent H2O2 signal modulators, primary screen, NOX inhibitor project, cell-based, HEK293-NOX5, Amplex Red fluorescence (AID 1161). Particulars: HEK293-NOX5, ionomycin, 45 min, higher = more signal.

Active and inactive are the calls of the source. Unless noted, no rule for the calls is given here.

Chain of Torsin-1A (Homo sapiens) (O14656 whole entry, looked up): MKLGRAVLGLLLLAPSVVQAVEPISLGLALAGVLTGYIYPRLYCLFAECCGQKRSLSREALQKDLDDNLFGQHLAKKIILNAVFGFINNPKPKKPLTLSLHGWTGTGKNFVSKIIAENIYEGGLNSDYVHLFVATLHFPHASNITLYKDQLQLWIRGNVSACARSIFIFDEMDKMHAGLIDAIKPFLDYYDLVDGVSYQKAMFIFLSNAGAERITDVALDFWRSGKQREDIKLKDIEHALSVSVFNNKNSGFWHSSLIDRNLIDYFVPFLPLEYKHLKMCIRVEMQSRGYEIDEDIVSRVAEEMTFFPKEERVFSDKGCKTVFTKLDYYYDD
Chain of Streptavidin (Streptomyces avidinii) (P22629 whole entry, looked up): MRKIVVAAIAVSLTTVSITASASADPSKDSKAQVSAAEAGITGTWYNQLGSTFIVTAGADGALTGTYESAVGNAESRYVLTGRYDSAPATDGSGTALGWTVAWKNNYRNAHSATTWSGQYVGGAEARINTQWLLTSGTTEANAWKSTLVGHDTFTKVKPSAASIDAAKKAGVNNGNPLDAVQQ
Chain of NADPH oxidase 2 (Homo sapiens) (P04839 whole entry, looked up): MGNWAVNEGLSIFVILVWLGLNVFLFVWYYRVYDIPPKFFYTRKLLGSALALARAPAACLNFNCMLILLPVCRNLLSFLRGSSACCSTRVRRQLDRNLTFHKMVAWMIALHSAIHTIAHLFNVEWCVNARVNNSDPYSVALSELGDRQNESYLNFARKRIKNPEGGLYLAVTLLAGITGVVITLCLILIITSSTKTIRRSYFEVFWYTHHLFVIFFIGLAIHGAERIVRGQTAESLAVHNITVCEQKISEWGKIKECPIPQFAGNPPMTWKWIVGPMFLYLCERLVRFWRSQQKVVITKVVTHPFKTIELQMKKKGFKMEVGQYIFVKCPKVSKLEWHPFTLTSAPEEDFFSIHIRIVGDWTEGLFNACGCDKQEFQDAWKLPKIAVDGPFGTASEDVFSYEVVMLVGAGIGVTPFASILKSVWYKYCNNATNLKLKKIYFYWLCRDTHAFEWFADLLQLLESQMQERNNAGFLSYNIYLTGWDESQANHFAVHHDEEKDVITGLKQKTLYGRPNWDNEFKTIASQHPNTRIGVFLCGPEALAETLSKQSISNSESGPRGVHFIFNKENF
Chain of NADPH oxidase 5 (Homo sapiens) (Q96PH1 whole entry, looked up): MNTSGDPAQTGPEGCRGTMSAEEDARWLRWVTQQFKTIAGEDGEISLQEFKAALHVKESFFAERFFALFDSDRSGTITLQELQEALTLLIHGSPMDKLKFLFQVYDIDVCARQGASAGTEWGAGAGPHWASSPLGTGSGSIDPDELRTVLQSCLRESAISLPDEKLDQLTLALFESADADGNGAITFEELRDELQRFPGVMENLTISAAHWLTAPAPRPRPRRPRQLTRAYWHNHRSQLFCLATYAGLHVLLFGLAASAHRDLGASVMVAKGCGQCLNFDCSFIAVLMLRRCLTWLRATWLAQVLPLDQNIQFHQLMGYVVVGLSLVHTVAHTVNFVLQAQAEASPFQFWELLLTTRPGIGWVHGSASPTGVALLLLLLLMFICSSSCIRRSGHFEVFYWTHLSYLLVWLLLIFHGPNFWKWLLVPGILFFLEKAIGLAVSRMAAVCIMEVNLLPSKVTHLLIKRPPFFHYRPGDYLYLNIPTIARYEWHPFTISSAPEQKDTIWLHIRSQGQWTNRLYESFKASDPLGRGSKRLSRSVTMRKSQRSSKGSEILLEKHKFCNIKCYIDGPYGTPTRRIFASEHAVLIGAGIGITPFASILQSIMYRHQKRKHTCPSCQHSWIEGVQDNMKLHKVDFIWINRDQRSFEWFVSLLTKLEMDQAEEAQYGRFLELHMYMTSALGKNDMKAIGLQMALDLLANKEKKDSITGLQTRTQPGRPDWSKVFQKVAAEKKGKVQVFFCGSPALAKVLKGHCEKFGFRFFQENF
Chain of NADPH oxidase 4 (Homo sapiens) (Q9NPH5 whole entry, looked up): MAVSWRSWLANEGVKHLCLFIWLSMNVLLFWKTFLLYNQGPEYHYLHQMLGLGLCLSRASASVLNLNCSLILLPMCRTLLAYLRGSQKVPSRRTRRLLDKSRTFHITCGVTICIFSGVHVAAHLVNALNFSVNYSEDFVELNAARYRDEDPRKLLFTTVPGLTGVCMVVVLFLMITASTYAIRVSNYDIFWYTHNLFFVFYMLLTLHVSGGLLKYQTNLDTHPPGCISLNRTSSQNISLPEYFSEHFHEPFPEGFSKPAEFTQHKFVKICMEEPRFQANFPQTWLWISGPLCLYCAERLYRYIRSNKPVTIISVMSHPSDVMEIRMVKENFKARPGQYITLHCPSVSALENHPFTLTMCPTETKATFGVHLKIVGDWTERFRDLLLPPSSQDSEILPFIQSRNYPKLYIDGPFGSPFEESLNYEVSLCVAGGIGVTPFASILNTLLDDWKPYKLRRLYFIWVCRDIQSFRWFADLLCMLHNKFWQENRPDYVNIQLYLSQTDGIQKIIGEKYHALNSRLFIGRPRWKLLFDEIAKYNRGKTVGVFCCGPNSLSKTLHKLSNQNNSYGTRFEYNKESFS

Consider `COc1ccc([Si](C)(C)[C@@H]2[C@@H](CC(=O)N(CCO)Cc3ccccc3)O[C@]3(C(=O)N(Cc4cccc(I)c4)c4ccccc43)[C@H]2C)cc1`, for which the composite z-score was 0.546 in [1]; -0.196 in [6]; -0.0405 in assay [7]; 0.48 in the assay with Torsin-1A (Homo sapiens) [8]; 0.443 with Torsin-1A (Homo sapiens) [9]; 1.79 in [10]. For the same compound, the composite z-score in assay [12] was 0.0464. Besides, the z-score in assay [2] was -4.61 (inactive); in [3], 0.191 (inactive); in [4] it was 1.42 (inactive); in [5] it was -1.11 (inactive); in assay [11], -0.307 (inactive); in assay [13], 4.63 (inactive). Also, the z-score in [14] is 1.5 (inactive); in [15], -0.0382 (inactive); in assay [16] it was 1.14 (inactive); in assay [17], 0.32; in assay [18], -0.953 (inactive); in assay [19], 1.19 (inactive). Besides, in [20], the z-score worked out at 1.43.

Take `COc1ccc(NN2C(C(O)c3ccccc3)C=CC3C(=O)N(C4CCCCC4)C(=O)C32)cc1` (stereo not given): the composite z-score in assay [1] worked out at 0.272; in assay [6], 0.929; in assay [7], 0.19; with Torsin-1A (Homo sapiens) [8], 0.473; in the assay with Torsin-1A (Homo sapiens) [9] it was 0.37; in assay [10] it was 0.871. For the same compound, the composite z-score in assay [12] worked out at 0.0479. For the same compound, the z-score in [2] is -2.44 (inactive); in assay [3], -1.71 (inactive); in assay [4] it was 0.127 (inactive); in assay [5], 1.65 (inactive); in [11], -0.775 (inactive); in assay [13], 11.8 (active). For the same compound, the z-score is 2.25 (inactive) in [14]; 1.31 (inactive) in assay [15]; 1.22 (inactive) in [16]; -0.388 in assay [17]; -2.76 (inactive) in assay [18]; -2.65 (inactive) in assay [19]. For the same compound, in assay [20], the z-score was -2.39.

Take `CO[C@H]1O[C@H](CO)[C@@H](OC(=O)Nc2cccc(F)c2)[C@H](OC(=O)c2cc3ccccc3[nH]2)[C@H]1OC(=O)c1cc2ccccc2[nH]1`: the composite z-score in assay [1] is -0.363; in assay [6], -0.256; in [7], -0.128; in the assay with Torsin-1A (Homo sapiens) [8], -0.536; with Torsin-1A (Homo sapiens) [9] it was -0.18; in assay [10], -0.111. Further, in assay [12], the composite z-score was -0.0412. Besides, the z-score was -3.31 (inactive) in assay [2]; -1.02 (inactive) in assay [3]; 1.03 (inactive) in assay [4]; -0.679 (inactive) in assay [5]; 0.378 (inactive) in assay [11]; 0.694 (inactive) in assay [13]. The z-score was -1.02 (inactive) in assay [14]; -0.0952 (inactive) in [15]; -0.908 (inactive) in [16]; 2.06 in [17]; -2.38 (inactive) in [18]; -0.453 (inactive) in [19]. The compound also yielded a z-score in assay [20] of -3.81.

Consider `CC(C)(C)OC(=O)CC[C@]1(C(=O)N2CCOCC2)COC(c2ccc(OCCCO)cc2)=N1`, for which the composite z-score was -0.278 in [1]; -0.0376 in assay [6]; 0.171 in assay [7]; 0.701 with Torsin-1A (Homo sapiens) [8]; 1.48 in the assay with Torsin-1A (Homo sapiens) [9]; -0.447 in assay [10]. This compound yielded a composite z-score in assay [12] of 0.0429. In addition, the z-score was -0.107 (inactive) in [2]; -0.367 (inactive) in [3]; 1.34 (inactive) in assay [4]; -0.841 (inactive) in [5]; 1.54 (inactive) in assay [11]; 20.8 (active) in assay [13]. In addition, the z-score was 4.54 (inactive) in [14]; 0.384 (inactive) in assay [15]; 1.18 (inactive) in [16]; 0.359 in assay [17]; -1.16 (inactive) in assay [18]; 0.324 (inactive) in assay [19]. The compound also registered a z-score in assay [20] of -1.06.

Regarding `COCCCNC(=O)[C@]1(Cc2ccccc2N=[N+]=[N-])N=C(c2ccc(OCCCO)cc2)O[C@@H]1c1ccccc1`, the composite z-score in [1] is 0.637; in assay [6] it was 1.58; in assay [7], 0.974; in the assay with Torsin-1A (Homo sapiens) [8], 0.303; in the assay with Torsin-1A (Homo sapiens) [9], 1.09; in assay [10], -0.223. The composite z-score in [12] is 0.749. For the same compound, the z-score is -3.94 (inactive) in assay [2]; 0.542 (inactive) in assay [3]; 1.76 (inactive) in [4]; -1.66 (inactive) in assay [5]; -0.112 (inactive) in [11]; 28.8 (active) in assay [13]. Also, the z-score is 22.5 (active) in assay [14]; 2.38 (inactive) in [15]; 3.2 (inactive) in assay [16]; 0.008 in [17]; -2.28 (inactive) in [18]; 0.471 (inactive) in [19]. Moreover, the z-score in assay [20] was 0.124.

Consider `CCCCCCc1nc(Cc2cc(OC)c(OC)c(OC)c2)c(C)c2c1[Si](C(C)C)(C(C)C)OC2`, for which the composite z-score in [1] is 0.0854; in assay [6], -0.0336; in assay [7], 0.0275; with Torsin-1A (Homo sapiens) [8], 0.246; with Torsin-1A (Homo sapiens) [9] it was 0.0486; in [10], 0.372. Also, the composite z-score in [12] was -0.0547. The z-score in assay [2] was -3.36 (inactive); in [3], -1.44 (inactive); in assay [4], 0.367 (inactive); in assay [5] it was -0.634 (inactive); in assay [11], 1.41 (inactive); in assay [13], 2.71 (inactive). The z-score in [14] is -0.23 (inactive); in assay [15], 0.906 (inactive); in assay [16] it was -0.471 (inactive); in [17], 2.51; in [18] it was -0.25 (inactive); in assay [19], -0.588 (inactive). For the same compound, in assay [20], the z-score was -2.37.

With `COC(=O)[C@@]1(Cc2ccc(F)cc2)[C@H]2c3cc(C(=O)N(C)C)n(Cc4ccsc4Br)c3C[C@H]2CN1C(=O)c1ccccc1`, the composite z-score in assay [1] was 2.41; in [6], 1.66; in assay [7], 2.03; with Torsin-1A (Homo sapiens) [8], -0.0698; with Torsin-1A (Homo sapiens) [9], 0.39; in [10], -0.635. Also, the composite z-score in [12] stood at 1.06. Also, the z-score in assay [2] was -1.49 (inactive); in assay [3] it was 0.00128 (inactive); in assay [4] it was 1.73 (inactive); in assay [5], -0.0932 (inactive); in assay [11], -1.62 (inactive); in [13] it was 3.86 (inactive). Further, the z-score in assay [14] was 0.413 (inactive); in assay [15] it was 0.952 (inactive); in assay [16], 0.765 (inactive); in assay [17], -0.155; in assay [18], -2.09 (inactive); in assay [19], -5.46 (inactive). This compound also yielded a z-score in [20] of -2.35.

On to `C=CC[C@H](O)c1ccc(O)c2ccccc12`, for which the composite z-score in assay [1] was 0.188; in [6], 0.881; in assay [7], -0.101; with Torsin-1A (Homo sapiens) [8], 0.172; with Torsin-1A (Homo sapiens) [9], 0.46; in assay [10] it was 1.96. Moreover, the composite z-score in assay [12] is -0.0163. In addition, the z-score in assay [2] is 0.273 (inactive); in assay [3], -0.725 (inactive); in assay [4], 6.45 (inactive); in [5], 1.82 (inactive); in assay [11], 0.675 (inactive); in assay [13] it was 1.28 (inactive). Besides, the z-score is 0.439 (inactive) in assay [14]; 0.168 (inactive) in assay [15]; 0.45 (inactive) in [16]; -0.323 in [17]; -5.36 (inactive) in [18]; -1.98 (inactive) in assay [19]. In assay [20], the z-score amounted to 1.42.
